In PubChem BioAssay (NCI):
About 83,000 compounds went through this panel and 20% of them were active in at least one assay; those are over-represented in the sample as a whole.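 How to read the values: 0–100, growth inhibition (40 = 60% inhibited); 0, no net growth; -100 to 0, cell death (-40 = 40% of starting cells died; -100 = all dead).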 Values without a mark were called inactive. Calls of active or inactive are those of the source.

Test system: UO-31 renal
Test: NCI-60 one-dose screen, 48 h (100 = growth as untreated, 0 = no growth, -100 = all killed)
Conditions: 10 µM unless noted
Method: Growth inhibition of the UO-31 human tumor cell line is measured as a screen for anti-cancer activity. Cells are grown in 96 well plates and exposed to the test compound for 48 hours. Compounds are tested at a single concentration, which is 10^-5 M for most compounds. The reported endpoint is percent growth (GI% or GIPRCNT), where numbers from 0 - 100% represent growth inhibition, and numbers from -100% - 0 represent cell death. For example, a value of 40 represents 60% growth inhibition. A value of 0 means no net growth occurred over the course of the experiment. A value of -40 indicates 40% of cells at the beginning of the experiment died by the end of the experiment. A value of -100 means all cells are dead at the end of the experiment.
NCI-60 Human Tumor Cell Lines Screen was performed using the standard one-dose NCI protocol, which is described in more detail at https://dtp.cancer.gov/discovery_development/nci-60/default.htm.
Compounds with GIPRCNT values below 10 were considered active. Activity score was based on GIPRCNT using the following formula: […]
Score is 0 for GIPRCNT values of 100 or above, 50 for GIPRCNT values of 0, and 100 for GIPRCNT values of -100.

| SMILES | growth |
| --- | --- |
| N#Cc1ccc(/C=N/NC(=O)c2[nH]c3ccc(Br)cc3c2-c2ccccc2)o1 | 24.8% |
| CCOC(=O)C1=C(N)N(c2ccccc2)C2=C(C(=O)CC(C)(C)C2)C1c1ccc(N2CCOCC2)cc1 (stereo not given) | 90.3% |
| COc1cc(-c2cc(-c3cccc(OCC(=O)O)c3)[nH]c(=O)c2C#N)cc(OC)c1OC | 81.8% |
| C[C@H](Nc1nc(NCCc2ccccc2)nc2ccccc12)c1ccccc1 | -95.9% (active) |
| CN(C)CCn1c2ccccc2c2nc3ccc([N+](=O)[O-])cc3nc21 | -47.6% (active) |
| COc1cc(/C=C/C(=O)c2ccc(C)cc2)ccc1Oc1nc(Nc2ccc(F)cc2)nc(N(C)C)n1 | 36.2% |
| CC(=O)c1cccc(NC(=O)CCC(=O)NS(=O)(=O)c2ccc(C)cc2)c1 | 92.5% |
| O=C(O)c1ccc(-c2ccc(/C=N/NC(=O)c3[nH]c4ccc(Br)cc4c3-c3ccccc3)o2)cc1 | 24.5% |
| CC1=C(C(=O)OCc2ccccc2)C(c2c(O)cc(O)cc2O)n2c(nc3ccccc32)N1 (stereo not given) | 46.4% |
| CSc1ccc(C(=O)Nc2ccc3nnn(/C(C#N)=C/c4ccccn4)c3c2)cc1 | -100% (active) |
| COc1ccc(C(=O)/C=C/c2ccc(OC)c(OCc3ccccc3)c2)cc1OC | 19.3% |
| COc1ccc(C2=NN(c3ccccc3)C(c3ccc(OC)c(OCc4ccccc4)c3)C2)cc1OC (stereo not given) | 91.7% |
| COc1ccc(-c2ccc(SCC(=O)NCCc3ccc(S(N)(=O)=O)cc3)nn2)cc1 | 76.8% |
| COc1ccc(/C=C/c2nc3ccccc3nc2Nc2cccc(C)c2)cc1 | 78.4% |
| Cc1ccc([C@H]2C(C(=O)c3ccc(Cl)cc3)C3(N[C@@H]2c2ccccc2)C(=O)Nc2ccccc23)cc1 (stereo not given in full) | 17.7% |
| O=C(/C=C/c1ccc(-c2ccccc2)cc1)c1nc2ccccc2n1Cc1ccc(Br)cc1 | 46.3% |
| NS(=O)(=O)c1ccc(NNC(=O)CCC(=O)c2ccccc2)cc1 | 84% |
| Cc1cc(C)cc(C(=O)Nc2cccc(-c3cn(-c4ccc(S(N)(=O)=O)cc4)nn3)c2)c1 | 68.2% |
| Nc1nnc(-c2c[nH]c3ncc(Br)cc23)c(-c2c[nH]c3ccc(F)cc23)n1 | 42.8% |
| O=C(NNc1nc2cc(F)ccc2n2c(C(=O)N3CCN(C4CC4)CC3)ccc12)c1ncccn1 | 14.8% |

| SMILES | growth |
| --- | --- |
| COc1ccc2c(c1)c(-c1cc(N)n3nc(-c4cn(C)c5ccccc45)cc3n1)cn2C | -88.3% (active) |
| COc1ccc2[nH]cc(-c3cc(N)n4nc(-c5cn(C)c6ccccc56)cc4n3)c2c1 | -93.7% (active) |
| COc1cc(C2CC(c3ccc(S(=O)(=O)NCCNc4nc(Nc5ccc(F)cc5)nc(N(C)C)n4)cc3)=Nc3c(N)nc(N)nc3N2)cc(OC)c1OC (stereo not given) | 86.1% |
| CC1(C)CC[C@]2(C(=O)O)CC[C@]3(C)C(=CCC4[C@@]5(C)C[C@@H](O)[C@@H]6OC(c7ccc(F)cc7)OC[C@@]6(C)C5CC[C@]43C)C2C1 (stereo not given in full) | 25.6% |
| O=c1[nH]c2ccccc2cc1CSc1cccc(Nc2nccc(-c3ccc4ccccc4c3)n2)c1 | 73.4% |
| S=C(Nc1ccc(OCc2nc3ccccc3[nH]2)cc1)NC1CCCCC1 | 96.8% |
| COc1ccc2[nH]c(=O)c(CSc3nccc(-c4ccc(OC)c(OC)c4)n3)cc2c1 | 16.1% |
| CC1(C)CC[C@]2(C(=O)Nc3ccc(F)cc3)CC[C@]3(C)C(=CCC4[C@@]5(C)C[C@@H](O)[C@H](O)[C@@](C)(CO)C5CC[C@]43C)C2C1 (stereo not given in full) | 29.8% |
| CCCCSc1nc(Nc2ccc(C(C)=O)cc2)c(C#N)c(-c2ccc(OC)cc2)n1 | 14.5% |
| C=C1CCC2C3(C)COC(c4ccccc4)OC3CCC2(C)C1CC(NCc1ccccc1)C1=CCOC1=O (stereo not given) | 56.7% |
| COc1ccccc1C(=O)NN1C(=O)/C(=C/C2=Cc3ccccc3OC2)SC1=S | 74% |
| CC(=O)Oc1ccc(/C=C/C(=O)N[C@@H](Cc2ccccc2)C(O)C(=O)NCc2ccccc2)cc1OC(C)=O (stereo not given in full) | 38.8% |
| Brc1ccc(N/N=C/c2c[nH]c3ccc(Br)cc23)nc1 | -18.7% (active) |
| COc1ccc(/C=C/c2nc3ccccc3c(=O)n2CC(=O)Nc2ccc(Cl)cc2)cc1 | 79.5% |
| O=C1Nc2ccc([N+](=O)[O-])cc2C1=Nc1ccccc1 | 69.4% |
| Cn1cc(-c2cc3nc(-c4c[nH]c5ccc(Br)cc45)cc(N)n3n2)c2ccccc21 | -97.7% (active) |
| CCN1C(=O)N(CC)C2NNC(Sc3c(C(=O)O)c4ccccc4n(C4CCCC4)c3=O)=NC21 (stereo not given) | 46.8% |
| N#Cc1c(NCc2ccccc2)n[nH]c1Nc1ccccc1 | 38.5% |
| Cc1sc2c(c1C)C(c1ccc(Cl)cc1)=N[C@@H](CC(=O)NCCCCCNC(=O)COc1ccc(C3CCC(=O)NC3=O)cc1)c1nnc(C)n1-2 (stereo not given in full) | 27.8% |
| COc1ccc(-c2nc3cc(C)ccc3n2CC(=O)N=Nc2c(O)[nH]c3ccccc23)cc1 | 53.7% |
